Measured values published in the supplement of paper PMC10338343.
± gives the standard deviation.

system: MILI (PIWIL2) piRISC loaded with L1MC piRNA (26 nt); assay: pre-steady-state target cleavage rate (min^-1); guide: L1MC piRNA 5'p-UAACUAAAUACUAUGCAAGCUGUAGG; MIWI and MILI are mouse PIWI proteins and EfPiwi is from a freshwater sponge; tags in brackets are library labels; higher = faster piRNA-guided slicing of the target; conditions: auxiliary factor: 500 nM mouse GTSF1
How it was run: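 Active affinity-purified piRISC carrying one synthetic guide (1 nM) was mixed with a transcribed, DNA-blocked target RNA library […] in HEPES–potassium acetate buffer at 33 °C for 0–8 or 0–960 min, with or without 500 nM GTSF1 partner protein. Uncleaved targets were then sequenced and normalised to depth and to weakly complementary targets. Three trials were pooled, and k3 was capped at 0.0001 min^-1. A burst-and-steady-state fit was applied to obtain the pre-steady-state cleavage rate.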
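Further: 1 nM active piRISC with 0.1 nM target library at 33 °C single turnover.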

Sequence	pre-steady-state target cleavage rate
UCCUGCAUGAGCUUGCAUAGUAUUUAGUUA	0.265 ± 0.019
UCCUGGUACAGGCUUGCAUAGUAUUUAGUUA	0.203 ± 0.026
UCCUGGAUGAGCAUGCAUAGUAUUUAGUUA	0.199 ± 0.016
UCCUGGAUCACCUUGCAUAGUAUUUAGUUA	0.234 ± 0.023
UCCUGGAACAGCUUGGAUAGUAUUUAGUUA	0.27 ± 0.013
UCCUGGAACUGCUUGCAUAGUUUUUAGUUA	0.0358 ± 0.0071
UCCUGGAUGAGUCUUGCAUAGUAUUUAGUUA	0.105 ± 0.016
UCCUGGAUGAGCUUGCAUAGUAUUUAGUGA	0.193 ± 0.025
UCCUGGAUCAGAUUGCAUAGUAUUUAGUUA	0.205 ± 0.013
UCCUCCUACAGUUGCAUAGUAUUUAGUUA	0.255 ± 0.014
UCCUCCUACAGCUUGCAUUGUUUUUAGUUA	0.0161 ± 0.0055
UCCUCCCUACAGCUUGCAUAGUAUUUAGUUA	0.303 ± 0.02
UCCUGGAAGAGCUUGCAUAGUUUUUAGUUA	0.0486 ± 0.011
UCCUGGAUGAGCAAGCAUAGUAUUUAGUUA	0.12 ± 0.014
UCCUCCGACAGCUUGCAUAGUAUUUAGUUA	0.25 ± 0.017
UCCUGGUACAGCUUGCAUAGUAUUUGGUUA	0.205 ± 0.033
UCCUGGAUGUGCUUCGCAUAGUAUUUAGUUA	0.155 ± 0.023
UCCUGCUACAGCUUGCAUAGUAAUUAGUUA	0.271 ± 0.028
UCCUGCUACGCUUGCAUAGUAUUUAGUUA	0.291 ± 0.025
UCCUCCUACACCUUGCAUAGUAUUUAGUUA	0.237 ± 0.025

Sequence	pre-steady-state target cleavage rate
UCCUGGAUGUCCUUGCAUAGUAUUUAGUUG [g2:g19:cont:t1G]	0.0765 ± 0.0096
UCCUGGUACAGCUUGCAUAGUACUUAGUUA	0.187 ± 0.029
UCCUGGAUGAGCUUGCAUAGUAUUCAGUUA	0.136 ± 0.026
UCCUGGAUGUCCUGGCAUAGUAUUUAGUUA	0.066 ± 0.013
UCCUGCUACAGAUUGCAUAGUAUUUAGUUA	0.299 ± 0.015
UCCUGCUACUGCAUGCAUAGUAUUUAGUUA	0.282 ± 0.025
UCCUGGUACAGCUAGCAUAGUAUUUUGUUA	0.085 ± 0.028
UCCUCCUACAGCUUCCAAAGUAUUUAGUUA	0.13 ± 0.019
UCCUGGAUGAGGUUGCAUAGUAUUUAGUUA	0.129 ± 0.015
UCCUGGAUCAGCAUGCAUAGUAUUUAGUUA	0.314 ± 0.019
UCCUCGUACACCUUGCAUAGUAUUUAGUUA	0.239 ± 0.022
UCCUGGAACUGCAUGCAUAGUAUUUAGUUA	0.224 ± 0.013
UCCUGGAUCAGCAUGCAUAGUAAUUAGUUA	0.181 ± 0.025
UCCUCCGUACAGCUUGCAUAGUAUUUAGUUA	0.272 ± 0.014
UCCUGGAUGUCCUUGCAUAGUAUUUAGUAA	0.117 ± 0.019
UCCUCCUUCAGCUUGCAUAGUAAUUAGUUA	0.211 ± 0.021
UCCUGGUUCAGCUAGCAUAGUAUUUAGUUA	0.239 ± 0.026
UCCUCCUACAGCUUGCAAGUAUUUAGUUA	0.155 ± 0.017
UCCUGGAUCACCUUGCAUAGUAAUUAGUUA	0.198 ± 0.03
UCCUGGAUCAGCUUGCAUAGUAUUUAGAUUA	0.0478 ± 0.011

same assay, conditions: auxiliary factor: none (no GTSF1)

Sequence	pre-steady-state target cleavage rate
UCCUGCAUGAGCUUGCAUAGUAUUUAGUUA	0.01 ± 0.0025
UCCUGGUACAGGCUUGCAUAGUAUUUAGUUA	0.0131 ± 0.0043
UCCUGGAUGAGCAUGCAUAGUAUUUAGUUA	0.00939 ± 0.0029
UCCUGGAUCACCUUGCAUAGUAUUUAGUUA	0.00706 ± 0.0023
UCCUGGAACAGCUUGGAUAGUAUUUAGUUA	0.0119 ± 0.0026
UCCUGGAACUGCUUGCAUAGUUUUUAGUUA	0.00455 ± 0.0018
UCCUGGAUGAGUCUUGCAUAGUAUUUAGUUA	0.0093 ± 0.0029
UCCUGGAUGAGCUUGCAUAGUAUUUAGUGA	0.00439 ± 0.003
UCCUGGAUCAGAUUGCAUAGUAUUUAGUUA	0.00667 ± 0.002
UCCUCCUACAGUUGCAUAGUAUUUAGUUA	0.00612 ± 0.0019
UCCUCCUACAGCUUGCAUUGUUUUUAGUUA	0.0039 ± 0.002
UCCUCCCUACAGCUUGCAUAGUAUUUAGUUA	0.0107 ± 0.0027
UCCUGGAAGAGCUUGCAUAGUUUUUAGUUA	0.004 ± 0.0023
UCCUGGAUGAGCAAGCAUAGUAUUUAGUUA	0.00601 ± 0.0021
UCCUCCGACAGCUUGCAUAGUAUUUAGUUA	0.00881 ± 0.0021
UCCUGGUACAGCUUGCAUAGUAUUUGGUUA	0.0142 ± 0.0043
UCCUGGAUGUGCUUCGCAUAGUAUUUAGUUA	0.00505 ± 0.0021
UCCUGCUACAGCUUGCAUAGUAAUUAGUUA	0.00539 ± 0.0023
UCCUGCUACGCUUGCAUAGUAUUUAGUUA	0.0067 ± 0.0024
UCCUCCUACACCUUGCAUAGUAUUUAGUUA	0.0085 ± 0.0022

Sequence	pre-steady-state target cleavage rate
UCCUGGAUGUCCUUGCAUAGUAUUUAGUUG [g2:g19:cont:t1G]	0.00821 ± 0.002
UCCUGGUACAGCUUGCAUAGUACUUAGUUA	0.00401 ± 0.0032
UCCUGGAUGAGCUUGCAUAGUAUUCAGUUA	0.00552 ± 0.0023
UCCUGGAUGUCCUGGCAUAGUAUUUAGUUA	0.00414 ± 0.0026
UCCUGCUACAGAUUGCAUAGUAUUUAGUUA	0.0107 ± 0.0034
UCCUGCUACUGCAUGCAUAGUAUUUAGUUA	0.00943 ± 0.0022
UCCUGGUACAGCUAGCAUAGUAUUUUGUUA	0.00427 ± 0.0033
UCCUCCUACAGCUUCCAAAGUAUUUAGUUA	0.0037 ± 0.0022
UCCUGGAUGAGGUUGCAUAGUAUUUAGUUA	0.0136 ± 0.0032
UCCUGGAUCAGCAUGCAUAGUAUUUAGUUA	0.0108 ± 0.0031
UCCUCGUACACCUUGCAUAGUAUUUAGUUA	0.00634 ± 0.0021
UCCUGGAACUGCAUGCAUAGUAUUUAGUUA	0.00585 ± 0.0025
UCCUGGAUCAGCAUGCAUAGUAAUUAGUUA	0.00637 ± 0.0027
UCCUCCGUACAGCUUGCAUAGUAUUUAGUUA	0.0094 ± 0.0023
UCCUGGAUGUCCUUGCAUAGUAUUUAGUAA	0.00376 ± 0.0019
UCCUCCUUCAGCUUGCAUAGUAAUUAGUUA	0.00503 ± 0.002
UCCUGGUUCAGCUAGCAUAGUAUUUAGUUA	0.0116 ± 0.0027
UCCUCCUACAGCUUGCAAGUAUUUAGUUA	0.00449 ± 0.0021
UCCUGGAUCACCUUGCAUAGUAAUUAGUUA	0.00446 ± 0.0029
UCCUGGAUCAGCUUGCAUAGUAUUUAGAUUA	0.00315 ± 0.0026
